This note sets out measurements from paper PMC7862700, “An all-to-all approach to the identification of sequence-specific readers for epigenetic DNA modifications on cytosine”.

Common to all, as to assay: DAPPL (digital affinity profiling via proximity ligation, sequencing); 10 mM Tris-HCl pH 7.5, 50 mM NaCl, 1 mM DTT, 4% glycerol, room temperature, 30 min; GST-TFs on glutathione beads, 16-mer random dsDNA library, 0.1% formaldehyde crosslink after washing; high values mean tight binding
One assay deals with T1, FLI1 (Homo sapiens, UniProt Q01543 1-452).
T1 sequence: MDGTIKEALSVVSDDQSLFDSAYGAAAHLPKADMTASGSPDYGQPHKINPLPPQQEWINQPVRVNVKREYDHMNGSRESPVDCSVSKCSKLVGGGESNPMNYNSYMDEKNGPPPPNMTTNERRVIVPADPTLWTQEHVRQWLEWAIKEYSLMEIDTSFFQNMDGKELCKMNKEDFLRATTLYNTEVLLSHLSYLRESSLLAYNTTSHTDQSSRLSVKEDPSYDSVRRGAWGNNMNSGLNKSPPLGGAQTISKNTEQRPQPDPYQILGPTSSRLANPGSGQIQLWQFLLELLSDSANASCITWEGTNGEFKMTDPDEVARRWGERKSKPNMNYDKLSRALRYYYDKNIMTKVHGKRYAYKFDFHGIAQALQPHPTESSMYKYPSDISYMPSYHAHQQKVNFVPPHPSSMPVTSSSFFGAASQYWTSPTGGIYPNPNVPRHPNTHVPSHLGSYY
The settings on record: protein: recombinant; tags: N-terminal GST; dsDNA, one strand shown. The method, boiled down:
(§1)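 Human transcription factors were made in yeast as GST fusions, captured on glutathione beads and barcoded with DNA. With a tag-only sample included, the pool was incubated with 200 nmole of a random double-stranded 16-mer DNA library in Tris/NaCl/DTT/glycerol buffer at room temperature for 30 min, then crosslinked with 0.1% formaldehyde after washing, ligated by proximity, amplified and sequenced. For binding signal, each hexamer's read frequency for a factor is divided by its frequency for the tag-only sample.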

In a further assay the target is T2, ELK1 (Homo sapiens, UniProt P19419 1-428).
T2 sequence: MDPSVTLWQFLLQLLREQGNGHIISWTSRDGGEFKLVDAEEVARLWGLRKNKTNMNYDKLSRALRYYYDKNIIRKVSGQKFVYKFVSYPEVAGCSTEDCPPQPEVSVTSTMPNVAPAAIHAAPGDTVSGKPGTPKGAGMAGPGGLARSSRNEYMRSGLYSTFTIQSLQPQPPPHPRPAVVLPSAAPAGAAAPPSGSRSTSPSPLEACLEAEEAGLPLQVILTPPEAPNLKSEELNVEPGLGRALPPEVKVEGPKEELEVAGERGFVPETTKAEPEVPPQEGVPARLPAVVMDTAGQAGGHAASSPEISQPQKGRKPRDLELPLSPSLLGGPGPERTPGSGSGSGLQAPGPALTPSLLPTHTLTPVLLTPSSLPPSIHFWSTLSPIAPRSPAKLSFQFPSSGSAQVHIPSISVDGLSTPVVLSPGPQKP
Particulars: protein: recombinant; tags: N-terminal GST; dsDNA, one strand shown. The method, boiled down: as §1

For the next assay, the target named is T3, GABPA (Homo sapiens, UniProt Q06546 1-454).
T3 sequence: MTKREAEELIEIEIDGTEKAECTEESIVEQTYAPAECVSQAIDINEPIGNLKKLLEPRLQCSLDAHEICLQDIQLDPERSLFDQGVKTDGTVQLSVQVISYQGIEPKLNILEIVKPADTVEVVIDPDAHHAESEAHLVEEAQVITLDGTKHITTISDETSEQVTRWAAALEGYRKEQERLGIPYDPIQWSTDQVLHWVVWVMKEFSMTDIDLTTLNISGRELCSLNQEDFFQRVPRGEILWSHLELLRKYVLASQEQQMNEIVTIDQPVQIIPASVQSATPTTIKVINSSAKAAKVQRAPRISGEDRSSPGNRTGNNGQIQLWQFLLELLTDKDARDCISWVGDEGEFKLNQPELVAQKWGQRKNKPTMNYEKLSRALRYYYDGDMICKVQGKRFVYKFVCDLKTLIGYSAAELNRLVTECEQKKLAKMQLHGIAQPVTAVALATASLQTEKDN
Particulars: protein: recombinant; tags: N-terminal GST; dsDNA, one strand shown. The method, boiled down: as §1

Another assay has as its target T4, ERG (Homo sapiens, UniProt P11308 1-479).
T4 sequence: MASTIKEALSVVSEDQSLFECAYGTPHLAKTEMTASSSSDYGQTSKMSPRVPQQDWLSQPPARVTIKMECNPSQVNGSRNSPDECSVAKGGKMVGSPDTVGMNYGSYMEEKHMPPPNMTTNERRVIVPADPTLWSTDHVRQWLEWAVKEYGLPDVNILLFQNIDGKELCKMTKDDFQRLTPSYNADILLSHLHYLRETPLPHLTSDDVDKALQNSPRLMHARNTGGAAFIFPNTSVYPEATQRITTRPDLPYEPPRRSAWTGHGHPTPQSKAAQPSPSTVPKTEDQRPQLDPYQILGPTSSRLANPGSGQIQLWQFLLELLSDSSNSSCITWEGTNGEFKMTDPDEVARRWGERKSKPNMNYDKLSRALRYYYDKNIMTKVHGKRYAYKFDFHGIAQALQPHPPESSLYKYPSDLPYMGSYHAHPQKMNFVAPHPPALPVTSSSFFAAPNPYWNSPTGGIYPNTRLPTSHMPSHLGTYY
The settings on record: protein: recombinant; tags: N-terminal GST; dsDNA, one strand shown. The method, boiled down:
as §1

For another assay, the target named is ELF1 (Homo sapiens, UniProt P32519 1-619). Particulars: protein: recombinant; tags: N-terminal GST; dsDNA, one strand shown. A digest of the protocol: as §1
Another assay addresses T5, EHF (Homo sapiens, UniProt Q9NZC4 1-300).
T5 sequence: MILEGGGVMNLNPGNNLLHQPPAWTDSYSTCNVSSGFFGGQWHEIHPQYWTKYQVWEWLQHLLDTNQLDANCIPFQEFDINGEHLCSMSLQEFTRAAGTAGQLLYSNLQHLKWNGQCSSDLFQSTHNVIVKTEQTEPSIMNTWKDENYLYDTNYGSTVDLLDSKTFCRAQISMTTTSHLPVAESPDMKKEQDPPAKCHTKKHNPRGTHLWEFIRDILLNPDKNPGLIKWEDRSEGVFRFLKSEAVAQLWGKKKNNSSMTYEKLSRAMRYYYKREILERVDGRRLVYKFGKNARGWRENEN
Particulars: protein: recombinant; tags: N-terminal GST; dsDNA, one strand shown. A digest of the protocol: as §1

Another assay concerns the target SPI1 (Homo sapiens, UniProt P17947 1-270). Particulars: protein: recombinant; tags: N-terminal GST; dsDNA, one strand shown. A digest of the protocol:
as §1

For the next assay, the target named is SPIB (Homo sapiens, UniProt Q01892 1-262). Particulars: protein: recombinant; tags: N-terminal GST; dsDNA, one strand shown. A digest of the protocol: as §1
A further assay deals with T6, ELK3 (Homo sapiens, UniProt P41970 1-407).
T6 sequence: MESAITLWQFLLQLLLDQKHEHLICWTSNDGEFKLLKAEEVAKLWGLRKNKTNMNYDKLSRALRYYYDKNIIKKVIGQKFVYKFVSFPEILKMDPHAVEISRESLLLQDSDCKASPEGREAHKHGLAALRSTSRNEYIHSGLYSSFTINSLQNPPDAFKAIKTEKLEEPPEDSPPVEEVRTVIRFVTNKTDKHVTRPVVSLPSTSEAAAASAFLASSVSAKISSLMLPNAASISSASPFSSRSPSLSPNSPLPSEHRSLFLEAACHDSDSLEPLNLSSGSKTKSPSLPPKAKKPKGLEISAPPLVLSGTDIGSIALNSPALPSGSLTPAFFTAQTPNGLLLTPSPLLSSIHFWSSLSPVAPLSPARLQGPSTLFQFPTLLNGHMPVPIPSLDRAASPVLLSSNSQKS
Particulars: protein: recombinant; tags: N-terminal GST; dsDNA, one strand shown. A digest of the protocol: as §1

A further assay has as its target T7, FEV (Homo sapiens, UniProt Q99581 1-238).
T7 sequence: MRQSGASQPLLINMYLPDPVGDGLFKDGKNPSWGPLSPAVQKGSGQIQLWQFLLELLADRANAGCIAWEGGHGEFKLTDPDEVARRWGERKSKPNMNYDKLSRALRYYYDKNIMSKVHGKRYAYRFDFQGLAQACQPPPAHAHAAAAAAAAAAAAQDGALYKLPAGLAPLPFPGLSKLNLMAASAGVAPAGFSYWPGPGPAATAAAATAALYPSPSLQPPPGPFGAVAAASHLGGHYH
The settings on record: protein: recombinant; tags: N-terminal GST; dsDNA, one strand shown. The method, boiled down: as §1

For another assay, the target named is ETV5 (Homo sapiens, UniProt P41161 1-510). Particulars: protein: recombinant; tags: N-terminal GST; dsDNA, one strand shown. The method, boiled down: as §1
A further assay deals with HSF1 (Homo sapiens, UniProt Q00613 1-529). The settings on record: protein: recombinant; tags: N-terminal GST; chain copies: 3; dsDNA, one strand shown. The method, boiled down: as §1
The target of a further assay is T8, SPIC (Homo sapiens, UniProt Q8N5J4 1-248).
T8 sequence: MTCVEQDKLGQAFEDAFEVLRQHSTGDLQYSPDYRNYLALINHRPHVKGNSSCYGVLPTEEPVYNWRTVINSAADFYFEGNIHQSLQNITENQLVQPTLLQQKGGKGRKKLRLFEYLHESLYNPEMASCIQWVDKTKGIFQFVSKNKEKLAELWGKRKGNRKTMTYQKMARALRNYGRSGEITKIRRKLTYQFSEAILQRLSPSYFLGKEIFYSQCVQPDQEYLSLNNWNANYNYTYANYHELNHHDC
Particulars: protein: recombinant; tags: N-terminal GST; dsDNA, one strand shown. The method, boiled down:
as §1

The next assay addresses ELF4 (Homo sapiens, UniProt Q99607 1-663). Particulars: protein: recombinant; tags: N-terminal GST; dsDNA, one strand shown. The method, boiled down: as §1
In a further assay the target is T9, ELK4 (Homo sapiens, UniProt P28324-2 1-405).
T9 sequence: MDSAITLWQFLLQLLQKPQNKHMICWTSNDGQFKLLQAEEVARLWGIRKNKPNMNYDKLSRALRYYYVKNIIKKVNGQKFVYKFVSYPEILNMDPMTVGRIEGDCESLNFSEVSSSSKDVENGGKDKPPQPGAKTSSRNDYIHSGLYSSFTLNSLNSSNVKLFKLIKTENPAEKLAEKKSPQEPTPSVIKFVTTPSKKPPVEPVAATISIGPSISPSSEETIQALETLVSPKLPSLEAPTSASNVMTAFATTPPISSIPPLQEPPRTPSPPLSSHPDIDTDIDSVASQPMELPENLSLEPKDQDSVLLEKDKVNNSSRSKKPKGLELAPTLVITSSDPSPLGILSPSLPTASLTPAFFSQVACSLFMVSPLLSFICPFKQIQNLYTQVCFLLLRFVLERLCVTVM
Particulars: protein: recombinant; tags: N-terminal GST; dsDNA, one strand shown. A digest of the protocol: as §1

The target in a further assay is T10, ETV2 (Homo sapiens, UniProt O00321 1-342).
T10 sequence: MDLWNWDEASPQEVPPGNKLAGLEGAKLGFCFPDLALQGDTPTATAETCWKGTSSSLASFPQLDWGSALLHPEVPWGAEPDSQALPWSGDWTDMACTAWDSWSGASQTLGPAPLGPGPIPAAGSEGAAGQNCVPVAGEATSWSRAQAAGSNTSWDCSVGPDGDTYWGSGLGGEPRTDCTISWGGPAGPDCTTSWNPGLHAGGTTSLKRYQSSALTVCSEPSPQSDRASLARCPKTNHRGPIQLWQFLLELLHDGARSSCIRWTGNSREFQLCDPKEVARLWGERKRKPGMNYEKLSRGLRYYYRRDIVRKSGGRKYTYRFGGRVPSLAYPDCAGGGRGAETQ
Particulars: protein: recombinant; tags: N-terminal GST; dsDNA, one strand shown. The method, boiled down:
as §1

For a further assay, the target named is T11, ELF3 (Homo sapiens, UniProt P78545 1-371).
T11 sequence: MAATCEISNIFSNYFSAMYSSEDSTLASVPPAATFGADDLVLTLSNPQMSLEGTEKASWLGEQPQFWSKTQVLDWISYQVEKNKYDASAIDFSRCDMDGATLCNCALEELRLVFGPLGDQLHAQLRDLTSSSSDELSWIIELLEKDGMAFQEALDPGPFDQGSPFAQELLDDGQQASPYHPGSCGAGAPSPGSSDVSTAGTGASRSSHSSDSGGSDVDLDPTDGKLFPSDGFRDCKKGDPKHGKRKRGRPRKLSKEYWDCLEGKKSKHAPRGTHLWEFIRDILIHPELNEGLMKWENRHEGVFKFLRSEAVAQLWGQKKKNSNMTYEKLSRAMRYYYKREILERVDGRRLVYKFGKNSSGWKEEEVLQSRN
Particulars: protein: recombinant; tags: N-terminal GST; dsDNA, one strand shown. A digest of the protocol: as §1

In a further assay the target is CRX (Homo sapiens, UniProt O43186 1-299). The settings on record: protein: recombinant; tags: N-terminal GST; dsDNA, one strand shown. The method, boiled down:
as §1

The next assay deals with ETV1 (Homo sapiens, UniProt P50549 1-477). Particulars: protein: recombinant; tags: N-terminal GST; dsDNA, one strand shown. The method, boiled down:
as §1

ETV5, sequence (P41161 whole entry): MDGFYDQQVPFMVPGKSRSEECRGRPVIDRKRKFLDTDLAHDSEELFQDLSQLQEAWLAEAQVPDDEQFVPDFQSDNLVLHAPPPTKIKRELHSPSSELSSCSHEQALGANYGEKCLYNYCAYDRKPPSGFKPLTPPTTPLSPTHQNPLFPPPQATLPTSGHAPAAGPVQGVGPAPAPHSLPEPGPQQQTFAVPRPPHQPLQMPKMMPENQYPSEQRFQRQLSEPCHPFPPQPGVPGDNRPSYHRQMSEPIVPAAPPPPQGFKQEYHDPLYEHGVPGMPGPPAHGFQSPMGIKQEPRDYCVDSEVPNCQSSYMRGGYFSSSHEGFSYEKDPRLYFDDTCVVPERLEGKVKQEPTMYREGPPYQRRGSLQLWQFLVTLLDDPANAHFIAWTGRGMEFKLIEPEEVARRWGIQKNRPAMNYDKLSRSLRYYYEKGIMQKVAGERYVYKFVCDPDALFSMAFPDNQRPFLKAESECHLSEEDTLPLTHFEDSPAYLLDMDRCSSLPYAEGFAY
ETV1, sequence (P50549 whole entry): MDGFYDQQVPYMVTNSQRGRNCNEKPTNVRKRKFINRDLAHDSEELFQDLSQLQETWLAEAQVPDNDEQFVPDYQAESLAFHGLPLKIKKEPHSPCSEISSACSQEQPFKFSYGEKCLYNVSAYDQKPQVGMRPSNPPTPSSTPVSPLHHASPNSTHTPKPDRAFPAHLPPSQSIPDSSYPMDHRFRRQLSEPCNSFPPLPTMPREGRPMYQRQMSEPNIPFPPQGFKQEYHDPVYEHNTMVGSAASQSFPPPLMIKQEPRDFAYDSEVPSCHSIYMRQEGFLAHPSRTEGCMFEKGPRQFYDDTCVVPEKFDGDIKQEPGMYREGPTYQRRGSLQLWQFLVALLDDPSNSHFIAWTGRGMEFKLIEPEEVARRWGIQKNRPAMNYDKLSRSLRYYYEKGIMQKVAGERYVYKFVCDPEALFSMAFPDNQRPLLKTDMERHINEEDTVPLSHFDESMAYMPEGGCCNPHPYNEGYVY
HSF1, sequence (Q00613 whole entry): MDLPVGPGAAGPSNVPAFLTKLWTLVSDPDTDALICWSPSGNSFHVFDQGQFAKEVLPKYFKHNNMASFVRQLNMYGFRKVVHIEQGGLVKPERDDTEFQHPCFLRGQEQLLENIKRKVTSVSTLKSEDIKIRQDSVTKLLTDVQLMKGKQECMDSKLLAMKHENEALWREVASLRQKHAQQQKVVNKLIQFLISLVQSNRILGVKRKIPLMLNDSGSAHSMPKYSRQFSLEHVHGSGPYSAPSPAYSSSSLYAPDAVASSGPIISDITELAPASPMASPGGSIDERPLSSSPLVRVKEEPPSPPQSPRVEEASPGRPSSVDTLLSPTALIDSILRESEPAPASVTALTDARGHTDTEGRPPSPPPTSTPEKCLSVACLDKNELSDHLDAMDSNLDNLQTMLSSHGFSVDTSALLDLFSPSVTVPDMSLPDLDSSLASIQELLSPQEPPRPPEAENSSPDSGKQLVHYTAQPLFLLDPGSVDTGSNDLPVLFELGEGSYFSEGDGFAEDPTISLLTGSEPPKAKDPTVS
ELF1, sequence (P32519 whole entry): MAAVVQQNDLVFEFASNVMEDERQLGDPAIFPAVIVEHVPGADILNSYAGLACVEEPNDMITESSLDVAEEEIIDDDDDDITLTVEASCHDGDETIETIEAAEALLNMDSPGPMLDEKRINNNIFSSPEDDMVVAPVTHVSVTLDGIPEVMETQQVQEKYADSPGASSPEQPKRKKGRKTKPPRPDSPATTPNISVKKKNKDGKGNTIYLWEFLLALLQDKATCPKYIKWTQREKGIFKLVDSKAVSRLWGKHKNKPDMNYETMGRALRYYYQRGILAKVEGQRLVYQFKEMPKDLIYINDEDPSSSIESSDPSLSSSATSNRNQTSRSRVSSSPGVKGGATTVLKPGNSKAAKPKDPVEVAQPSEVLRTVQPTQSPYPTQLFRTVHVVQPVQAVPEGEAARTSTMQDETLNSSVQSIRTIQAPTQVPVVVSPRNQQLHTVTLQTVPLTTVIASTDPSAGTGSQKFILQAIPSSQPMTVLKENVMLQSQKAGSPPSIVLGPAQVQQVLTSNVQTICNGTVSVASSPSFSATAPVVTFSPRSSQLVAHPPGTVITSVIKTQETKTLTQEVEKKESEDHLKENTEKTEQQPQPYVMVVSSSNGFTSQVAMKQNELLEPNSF
CRX, sequence (O43186 whole entry): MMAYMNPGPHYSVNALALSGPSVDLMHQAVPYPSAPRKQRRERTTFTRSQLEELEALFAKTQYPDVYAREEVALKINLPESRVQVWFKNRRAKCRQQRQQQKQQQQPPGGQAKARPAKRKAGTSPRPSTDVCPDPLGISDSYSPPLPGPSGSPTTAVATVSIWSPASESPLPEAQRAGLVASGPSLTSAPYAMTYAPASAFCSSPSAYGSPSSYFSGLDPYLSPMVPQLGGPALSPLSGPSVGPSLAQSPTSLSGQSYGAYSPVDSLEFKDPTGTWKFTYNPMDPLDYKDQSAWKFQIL
SPIB, sequence (Q01892 whole entry): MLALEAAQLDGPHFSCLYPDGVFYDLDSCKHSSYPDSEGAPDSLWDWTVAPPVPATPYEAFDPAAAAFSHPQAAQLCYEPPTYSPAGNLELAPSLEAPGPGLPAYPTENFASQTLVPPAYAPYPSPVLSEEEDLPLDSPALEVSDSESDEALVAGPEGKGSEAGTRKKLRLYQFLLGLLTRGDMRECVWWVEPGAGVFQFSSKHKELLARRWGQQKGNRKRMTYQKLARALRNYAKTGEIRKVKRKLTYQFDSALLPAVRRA
ELF4, sequence (Q99607 whole entry): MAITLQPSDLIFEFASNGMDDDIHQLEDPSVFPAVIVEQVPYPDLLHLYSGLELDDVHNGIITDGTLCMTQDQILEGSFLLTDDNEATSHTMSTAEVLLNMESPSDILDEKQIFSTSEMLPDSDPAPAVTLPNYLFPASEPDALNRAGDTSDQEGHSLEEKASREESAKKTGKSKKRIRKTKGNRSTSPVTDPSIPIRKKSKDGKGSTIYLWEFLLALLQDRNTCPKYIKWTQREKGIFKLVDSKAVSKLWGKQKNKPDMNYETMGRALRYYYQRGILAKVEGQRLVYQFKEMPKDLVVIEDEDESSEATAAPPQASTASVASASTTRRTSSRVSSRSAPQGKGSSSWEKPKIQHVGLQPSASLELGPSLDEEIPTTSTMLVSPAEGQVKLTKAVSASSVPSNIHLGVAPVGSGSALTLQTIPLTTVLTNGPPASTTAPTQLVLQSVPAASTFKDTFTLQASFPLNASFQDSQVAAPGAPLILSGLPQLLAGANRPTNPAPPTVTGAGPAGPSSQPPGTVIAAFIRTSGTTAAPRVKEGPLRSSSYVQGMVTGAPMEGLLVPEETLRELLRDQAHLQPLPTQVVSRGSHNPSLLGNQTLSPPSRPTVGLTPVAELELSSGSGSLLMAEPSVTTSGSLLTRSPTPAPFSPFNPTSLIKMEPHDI

As to TCCGGA, the binding signal with FLI1 was 2.58 fold enrichment (6-mer frequency, TF over GST control); with ELK1, 2.53 fold enrichment (6-mer frequency, TF over GST control); with GABPA, 2.37 fold enrichment (6-mer frequency, TF over GST control); with ERG, 3.19 fold enrichment (6-mer frequency, TF over GST control); with ELF1 it was 2.3 fold enrichment (6-mer frequency, TF over GST control); with EHF, 2.86 fold enrichment (6-mer frequency, TF over GST control). For the same sequence, the binding signal was 2.39 fold enrichment (6-mer frequency, TF over GST control) with SPI1; 2.69 fold enrichment (6-mer frequency, TF over GST control) in the assay with SPIB; 2.67 fold enrichment (6-mer frequency, TF over GST control) with ELK3; 3.95 fold enrichment (6-mer frequency, TF over GST control) with FEV; 2.83 fold enrichment (6-mer frequency, TF over GST control) in the assay with ETV5; 1.58 fold enrichment (6-mer frequency, TF over GST control) with HSF1. Also, the binding signal with SPIC was 2.3 fold enrichment (6-mer frequency, TF over GST control); with ELF4 it was 2.27 fold enrichment (6-mer frequency, TF over GST control); with ELK4, 1.94 fold enrichment (6-mer frequency, TF over GST control); in the assay with ETV2, 2.27 fold enrichment (6-mer frequency, TF over GST control); with ELF3 it was 2.23 fold enrichment (6-mer frequency, TF over GST control); in the assay with CRX, 1.14 fold enrichment (6-mer frequency, TF over GST control). Besides, the binding signal with ETV1 was 2.75 fold enrichment (6-mer frequency, TF over GST control).
